Consider 39 sequences from publication PMC5700166.

In this test the target is T1, GST-Ap-NF-kB RHD (Exaiptasia pallida (Aiptasia), UniProt A0A913YAJ5 2-422).
T1 sequence: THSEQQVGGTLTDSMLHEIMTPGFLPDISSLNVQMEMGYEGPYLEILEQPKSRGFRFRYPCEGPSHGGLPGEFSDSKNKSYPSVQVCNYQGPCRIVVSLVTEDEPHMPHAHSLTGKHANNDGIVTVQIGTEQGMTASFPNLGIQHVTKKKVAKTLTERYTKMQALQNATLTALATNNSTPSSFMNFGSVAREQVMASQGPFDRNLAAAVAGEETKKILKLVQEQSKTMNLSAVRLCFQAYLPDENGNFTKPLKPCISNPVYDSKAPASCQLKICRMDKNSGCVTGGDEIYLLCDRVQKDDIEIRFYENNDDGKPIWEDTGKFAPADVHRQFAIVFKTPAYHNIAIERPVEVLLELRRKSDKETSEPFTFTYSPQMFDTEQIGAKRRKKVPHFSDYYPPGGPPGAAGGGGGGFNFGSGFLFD
Briefly: protein-binding microarray (PBM); PBM: ~300 nM protein, 6 mM HEPES pH 7.8, 80 mM KCl, 0.5 mM EDTA, 0.5 mM EGTA, 6% glycerol, 35 ng/ul poly-dIdC, 1% milk, 1 h, room temperature; Ap Aiptasia and Nv Nematostella (sea anemones) / Co Capsaspora / Aq Amphimedon (sponge) / Dm Drosophila / Hu human; RHD is the Rel homology domain; high values mean tight binding. Particulars: dsDNA, one strand shown.
Sequence “CCGATTAACATCACTAATTTCCCTGATGTTAATCGGGTCTTGATTCGCTTGACGCTGCTG” gave a binding signal of 3.79 z-score.
“CCGATTAACATCAGGAATTCCCATGATGTTAATCGGGTCTTGATTCGCTTGACGCTGCTG” displayed a binding signal of 6.4 z-score.
As for “CCGATTAACATCAAAAATCCCTATGATGTTAATCGGGTCTTGATTCGCTTGACGCTGCTG”, the binding signal is 5.18 z-score.
The figure for “CCGATTAACATCAAACCCCCCCATGATGTTAATCGGGTCTTGATTCGCTTGACGCTGCTG” is 6.35 z-score.
The same measure for “CCGATTAACATCAGGGAGATTTGTGATGTTAATCGGGTCTTGATTCGCTTGACGCTGCTG”: 3.21 z-score; for “CCGATTAACATCAGCCCCCCCCATGATGTTAATCGGGTCTTGATTCGCTTGACGCTGCTG”: 4.34 z-score; for “CCGATTAACATCAAATCATCCCCTGATGTTAATCGGGTCTTGATTCGCTTGACGCTGCTG”: 4.78 z-score.
As to “CCGATTAACATCATGATGGGAAATGATGTTAATCGGGTCTTGATTCGCTTGACGCTGCTG”, the binding signal amounted to 1.17 z-score.
Consider “CCGATTAACATCAGGGGGGGTCATGATGTTAATCGGGTCTTGATTCGCTTGACGCTGCTG”, for which the binding signal was determined as 3.99 z-score.
The sequence “CCGATTAACATCAGGGGAACACATGATGTTAATCGGGTCTTGATTCGCTTGACGCTGCTG” returned a binding signal of 4.8 z-score.
The sequence “CCGATTAACATCAATTTTTCCCATGATGTTAATCGGGTCTTGATTCGCTTGACGCTGCTG” returned a binding signal of 2.62 z-score.
“CCGATTAACATCAGGGACAAAAATGATGTTAATCGGGTCTTGATTCGCTTGACGCTGCTG” had a binding signal of 2 z-score.
For the sequence “CCGATTAACATCACAGGGAATTCTGATGTTAATCGGGTCTTGATTCGCTTGACGCTGCTG”, the binding signal is 4.57 z-score.
“CCGATTAACATCACATTGTCCCCTGATGTTAATCGGGTCTTGATTCGCTTGACGCTGCTG” yielded a binding signal of 4.03 z-score.
The sequence “CCGATTAACATCAGTAACTCCCTTGATGTTAATCGGGTCTTGATTCGCTTGACGCTGCTG” showed a binding signal of 2.54 z-score.
With “CCGATTAACATCACCCGTTTCCCTGATGTTAATCGGGTCTTGATTCGCTTGACGCTGCTG”, the binding signal stood at 2.8 z-score.
The figure for “CCGATTAACATCACGGGAAGTCCTGATGTTAATCGGGTCTTGATTCGCTTGACGCTGCTG” is 2.98 z-score; for “CCGATTAACATCAGGGGAGTAAATGATGTTAATCGGGTCTTGATTCGCTTGACGCTGCTG” it is 3.1 z-score.
The figure for “CCGATTAACATCAATCACCCCCATGATGTTAATCGGGTCTTGATTCGCTTGACGCTGCTG” is 4.03 z-score; for “CCGATTAACATCAGGAGTTTCCCTGATGTTAATCGGGTCTTGATTCGCTTGACGCTGCTG” it is 4.6 z-score; for “CCGATTAACATCAGGATGTTCCCTGATGTTAATCGGGTCTTGATTCGCTTGACGCTGCTG” it is 2.3 z-score.
For “CCGATTAACATCATCCCCCCCCATGATGTTAATCGGGTCTTGATTCGCTTGACGCTGCTG”, the binding signal amounted to 6.69 z-score.
Turning to “CCGATTAACATCAGGGAAAGGTATGATGTTAATCGGGTCTTGATTCGCTTGACGCTGCTG”, the binding signal stood at 2.16 z-score.
“CCGATTAACATCAGGGGGGCACCTGATGTTAATCGGGTCTTGATTCGCTTGACGCTGCTG”: the binding signal was determined as 4.84 z-score.
Turning to “CCGATTAACATCACCGCCCCCCCTGATGTTAATCGGGTCTTGATTCGCTTGACGCTGCTG”, the binding signal came out at 3.91 z-score.
In turn, “CCGATTAACATCACGTCCCCCCCTGATGTTAATCGGGTCTTGATTCGCTTGACGCTGCTG” registered a binding signal of 6.32 z-score.
Turning to “CCGATTAACATCAGGGGAGCACCTGATGTTAATCGGGTCTTGATTCGCTTGACGCTGCTG”, the binding signal amounted to 4.77 z-score.
Sequence “CCGATTAACATCACGGGATTTACTGATGTTAATCGGGTCTTGATTCGCTTGACGCTGCTG” registered a binding signal of 2.52 z-score.
The same measure for “CCGATTAACATCACTGGGATTTCTGATGTTAATCGGGTCTTGATTCGCTTGACGCTGCTG”: 2.53 z-score; for “CCGATTAACATCAGGATAATCCCTGATGTTAATCGGGTCTTGATTCGCTTGACGCTGCTG”: 4.74 z-score.
The same measure for “CCGATTAACATCAATTACCCCCCTGATGTTAATCGGGTCTTGATTCGCTTGACGCTGCTG”: 5.96 z-score; for “CCGATTAACATCAGATTTCCCACTGATGTTAATCGGGTCTTGATTCGCTTGACGCTGCTG”: 1.83 z-score; for “CCGATTAACATCAGAATTACCCATGATGTTAATCGGGTCTTGATTCGCTTGACGCTGCTG”: 3.09 z-score.
For the sequence “CCGATTAACATCAAGGGGGTAAATGATGTTAATCGGGTCTTGATTCGCTTGACGCTGCTG”, the binding signal was found to be 5.28 z-score.
“CCGATTAACATCAACGGGAATTCTGATGTTAATCGGGTCTTGATTCGCTTGACGCTGCTG” had a binding signal of 4.32 z-score.
Turning to “CCGATTAACATCAGGGAATTGTATGATGTTAATCGGGTCTTGATTCGCTTGACGCTGCTG”, the binding signal amounted to 2.85 z-score.
In the case of “CCGATTAACATCAGTAATTCCCATGATGTTAATCGGGTCTTGATTCGCTTGACGCTGCTG”, the binding signal is 4.02 z-score.
The figure for “CCGATTAACATCACGGGACTCCCTGATGTTAATCGGGTCTTGATTCGCTTGACGCTGCTG” is 5.53 z-score; for “CCGATTAACATCAGGGGGTACCCTGATGTTAATCGGGTCTTGATTCGCTTGACGCTGCTG” it is 7.79 z-score.
